Most compounds without a hit are left out; they make up all but 1.6% or so of the library.
Efflux pump inh = inhibitors of Candida efflux pumps in yeast, primary screen, S. cerevisiae, Nile Red, multiplex. S. cerevisiae Candida pump triplex. inhibition, % at 10 µM. actives 0.44% (n = 330,000);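 active = plate passing quality check with inhibition over a set limit, or well fluorescence over plate mean plus 4 SD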;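 also: Nile Red retained in pooled yeast measured as flow cytometry median fluorescence; higher means more Nile Red kept so more efflux inhibition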
GRK2 inh = compounds blocking aptamer binding on GRK2 – biochemical, human GRK2, bead flow cytometry, HTS, primary screen. Beta-adrenergic receptor kinase 1 (Homo sapiens), P25098. FAM-aptamer displacement from GRK2. inhibition of aptamer binding, % at 10 µM. actives 0.59% (n = 330,000). AID 488847, 2010;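 active = inhibition of aptamer binding above 40%, roughly 3 SD of noise, on plates passing a quality check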;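 also: median bead fluorescence of bound FAM aptamer so fluorescent compounds give negative values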
ATG4B inh = ATG4B protease inhibitors, primary screen, biochemical, fluorescence, uHTS | actives 0.51% (n = 340,000) | AID 504462, 2011 | inhibition, % at 8.33 µM | ATG4B cleavage of LC3-PLA2, NBD-HPC fluorescence, 1 h | Cysteine protease ATG4B (Homo sapiens), Q9Y4P1; in the data active = inhibition above about 40%
Target sequence (Q9Y4P1 whole entry, looked up): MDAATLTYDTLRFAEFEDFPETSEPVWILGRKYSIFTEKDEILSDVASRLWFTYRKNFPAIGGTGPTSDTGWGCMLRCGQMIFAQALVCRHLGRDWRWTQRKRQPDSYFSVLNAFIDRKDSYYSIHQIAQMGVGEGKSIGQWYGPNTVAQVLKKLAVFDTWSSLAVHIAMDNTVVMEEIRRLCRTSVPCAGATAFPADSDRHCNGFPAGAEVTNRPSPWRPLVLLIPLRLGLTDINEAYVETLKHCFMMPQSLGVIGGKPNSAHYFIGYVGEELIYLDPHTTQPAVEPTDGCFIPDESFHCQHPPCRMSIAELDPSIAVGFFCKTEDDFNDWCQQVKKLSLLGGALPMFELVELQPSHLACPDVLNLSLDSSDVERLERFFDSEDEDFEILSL
CR mimetic SO = reduction of superoxide in aged yeast, primary screen, HTS; S. cerevisiae aged cells, superoxide DHE fluorescence; hits give low values; actives 0.18% (n = 330,000); superoxide response (% of plate mean), % at 10 µM;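 active = superoxide response under a set limit, about three screen SD below normal, cut at about 65% in these data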;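 also: yeast aged for seven days with compound at 30 °C before DHE staining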
Cmpd fluor yeast = flagged as fluorescent in efflux inhibitor counter-screen. shares compounds with Efflux pump inh. S. cerevisiae AD/pABC3, compound fluorescence, flow cytometry. fluorescence ratio to DMSO, % at 10 µM. actives 4% (n = 1,700);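 active = fluorescence ratio to DMSO above its plate's cutoff, the plate mean ratio plus 5 SD, cut at about 210% in these data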;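 also: unstained yeast with no Nile Red so the signal is compound autofluorescence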
CaMdr1 efflux inh = inhibitors of Candida albicans Mdr1 efflux, confirmation, flow cytometry, singleplex, Cherry Pick1 set; S. cerevisiae AD/CaMDR1, Nile Red efflux; inhibition, % at 10 µM; shares compounds with Efflux pump inh; actives 1% (n = 1,700); in the data active = inhibition above about 26%;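 also: higher means more Nile Red retained so more efflux inhibition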
CaCdr2 efflux inh = inhibitors of Candida albicans Cdr2 efflux pump, confirmation, S. cerevisiae AD/CaCDR2, flow cytometry, cherry pick 1, singleplex | shares compounds with Efflux pump inh | Nile Red retention | Nile Red retention ratio vs DMSO, % at 10 µM | actives 4% (n = 1,700) | AID 588520, 2011; in the data active = Nile Red retention ratio vs DMSO above about 190%;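 also: higher ratio means more blocking of Cdr2 efflux of the dye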
CaCdr1 efflux inh = inhibitors of Candida albicans Cdr1 efflux pump, confirmation, S. cerevisiae AD/CaCDR1, flow cytometry, cherry pick 1, singleplex; shares compounds with Efflux pump inh; Nile Red efflux; inhibition, % at 10 µM; actives 1% (n = 1,700); AID 588522, 2011;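 active = inhibition above the screen-wide mean plus twice its standard deviation, cut at about 32% in these data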
Numbers stand for hits; - = inactive; . = not tested or not shown; + = active, no number.

SMILES	Efflux pump inh	GRK2 inh	ATG4B inh	CR mimetic SO	Cmpd fluor yeast	CaMdr1 efflux inh	CaCdr2 efflux inh	CaCdr1 efflux inh
CN(C)S(=O)(=O)Nc1ccc(NS(=O)(=O)N(C)C)c(S(=O)(=O)c2ccccc2)c1	0.7	-	-	-	-	-	-	-
COc1c(/C=N/NC(=O)[C@H]2C[C@@H]2c2ccccc2)c(CCN(C)C(C)=O)cc2c1OCO2	-	-	-	-	.	.	.	.
O=c1cc(-c2ccccc2Cl)oc2c(Br)ccc(O)c12	-	-	-	-	.	.	.	.
Cc1noc(/C=C/N(C)C)c1S(=O)(=O)N1CCCC(C(=O)NCc2ccc(F)cc2)C1 (configuration not stated)	-	-	.	-	.	.	.	.
Cc1nn(CC(=O)NCc2cccs2)c(=O)c2nn(-c3ccccc3)c(C)c12	6.2	-	-	-	-	-	-	-
COc1ccc(-n2c(SCC(=O)Nc3ncc(Cl)cc3Cl)nc3ccccc32)cc1	0.8	-	.	-	-	-	-	-
CC1CC(=O)N(CC(=O)Nc2ccc3c(c2)OCO3)c2ccccc2S1 (configuration not stated)	-	-	-	-	-	-	-	-
CC(CCCC(C)(C)O)NCc1cn[nH]c1-c1ccc2c(c1)OCO2 (configuration not stated)	-	-	-	-	.	.	.	.
Cc1ccc(OCC(=O)Nc2cnn(CCCC(=O)O)c2)c([N+](=O)[O-])c1	3.9	-	-	-	-	-	-	-
COc1ccc(C2Nc3ccccc3C(=O)N2NS(=O)(=O)c2ccccc2)cc1 (configuration not stated)	-	-	-	-	.	.	.	.
COc1cccc(N2C(=O)CN(Cc3cc(OC)c(OC)c(OC)c3)C2=S)c1	-	-	-	-	.	.	.	.
CCC1(C(=O)c2ccc(Cl)cc2)C2c3ccccc3OC(=O)C21C(=O)Nc1ccccc1 (configuration not stated)	1.8	-	-	-	-	-	-	-
Cc1cc2c([nH]c3ccccc32)c(C)n1	-	-	-	-	.	.	.	.
CCN(CC)c1ccc2c(Cl)c(Br)c(=O)oc2c1	8.6	-	-	-	451.8	-	504.4	-
O=C(CN1C(=O)CCSc2ccccc21)Nc1ccc(F)cc1	-	-	-	-	-	-	-	-
Cc1ccc(NC(=O)CN(C)C(=O)Cc2c(Cl)cccc2Cl)cc1	-	-	-	-	.	.	.	.
CO/N=C/NC(=O)N1OC[C@@H]2COc3ccc4ccccc4c3[C@@H]21	-	-	-	-	.	.	.	.
O=C1Nc2ccccc2/C1=C/c1cccnc1	-	-	-	-	.	.	.	.
O=C(c1ccc2c(c1)OCO2)N1CCC2(CC1)Oc1ccc(Cl)cc1C(=O)C21CC(c2ccccc2)=NO1 (configuration not stated)	-	-	-	-	-	-	-	-
c1ccc(CN(Cc2ccco2)C(c2ccncc2)c2nnnn2C2CCCC2)cc1 (configuration not stated)	0.6	-	-	-	-	-	-	-
O=C(NCC1CCCO1)c1ccc(Br)c(S(=O)(=O)N2CCOCC2)c1 (configuration not stated)	24	-	-	-	-	-	-	-
COc1ccc(CCn2c(=N)c(C(=O)NCc3ccco3)cc3c(=O)n4ccccc4nc32)cc1	1.3	-	-	-	-	-	-	-
Cc1c2ccncc2cc2c1[nH]c1ccccc12	.	.	-	.	-	-	-	-
Cc1cc(C)n2ncc(S(=O)(=O)c3ccccc3)c2n1	-	-	-	-	.	.	.	.
O=C(c1ccc2c(c1)OCO2)N1CCC2(CC1)Oc1ccc(F)cc1C(=O)C21CC(c2ccc(Cl)cc2)=NO1 (configuration not stated)	23.3	-	-	-	-	26.1	-	-
SMILES	Efflux pump inh	GRK2 inh	ATG4B inh	CR mimetic SO	Cmpd fluor yeast	CaMdr1 efflux inh	CaCdr2 efflux inh	CaCdr1 efflux inh
Cc1cc(C)n2c(Br)c(CSc3nc4ccccc4s3)nc2n1	8.0	-	-	-	-	-	-	-
Cc1nn(CC(=O)OCC(=O)c2ccc(OC(F)F)cc2)c(C)c1[N+](=O)[O-]	-	-	-	-	.	.	.	.
CCOC(=O)C1=C(C)N=c2s/c(=C/c3cccc([N+](=O)[O-])c3O)c(=O)n2C1c1cc(OC)c(OC)c(OC)c1 (configuration not stated)	-	-	-	-	.	.	.	.
COc1ccc2nc(NC(=O)c3cc(C)oc3C)sc2c1	-	-	-	-	.	.	.	.
CCOc1ccc(C(=O)Nc2cccc(-c3cc4ccccc4oc3=O)c2)cc1[N+](=O)[O-]	1.0	-	-	-	-	-	-	-
O=C(COC(=O)c1ccc(O)cc1)Nc1cc(S(=O)(=O)N2CCOCC2)ccc1Cl	-	-	-	-	.	.	.	.
CCOC(=O)c1c(/N=C/N(C)C)sc(/C=N/Nc2ccccc2)c1-c1ccc(Cl)cc1	0.6	-	-	-	-	-	-	-
O=C1/C(=C/c2cccs2)SC(=S)N1NS(=O)(=O)c1ccccc1	-	-	-	-	-	-	-	-
CN(C)c1ccc(/C=C/c2cc[n+](C)cc2)cc1	129.5	-	-	-	+	+	488.4	+
CCNc1nc(NCC)n2c(SCC(=O)Nc3ccc(CC)cc3)nnc2n1	-	-	-	-	.	.	.	.
CN(C)S(=O)(=O)c1ccc(C(=O)OC2CCOC2=O)cc1 (configuration not stated)	1.5	-	-	-	-	-	-	-
Cc1cc(NC(=O)CCCn2cnc([N+](=O)[O-])n2)no1	-	-	-	-	.	.	.	.
O=C(Nc1ccc(C(=O)NC2CCCCC2)cc1)c1cccnc1	-	-	-	-	.	.	.	.
CC(=O)Nc1nc2cc([N+](=O)[O-])ccc2s1	-	-	-	-	.	.	.	.
O=C(NN1C(=O)/C(=C/c2ccc(O)c(O)c2)SC1=S)c1ccccc1	3.4	-	-	-	-	-	-	-
C[C@H](NC(=O)C1CC(=O)N(c2ccc3c(c2)OCCO3)C1)C(=O)NCc1ccco1 (some centres not stated)	-	-	-	-	.	.	.	.
Cc1ccc(S(=O)(=O)c2cc3c(=O)n4ccccc4nc3n(CCc3ccccc3)c2=N)cc1	0.4	-	-	-	-	-	-	-
O=C1Nc2ccccc2/C1=C/c1cnc(-c2ccccc2)[nH]1	0.8	-	-	-	-	-	435.2	-
O=C(Nc1ccc(F)cc1)c1ccc(C(=O)N2CCOCC2)cc1	.	.	-	.	.	.	.	.
CC(C)c1ccc(NC2CCCN(C(=O)c3ccc4nccnc4c3)C2)cc1 (configuration not stated)	-	-	-	-	.	.	.	.
C=CCN1CC(C(=O)N2CCC(Cc3ccc(Cl)cc3)(C(=O)OCC)CC2)CC1=O (configuration not stated)	-	-	-	-	.	.	.	.
O=C1/C(=C\c2ccco2)CCC/C1=C\c1ccco1	60	-	-	-	-	-	-	-
CCN(Cc1nc(-c2ccc(OC)c(OC)c2)no1)C(=O)c1ccoc1C	-	-	-	-	.	.	.	.
COc1ccc(C(C(=O)NCC2CCCO2)N(C(=O)Cn2nnc3ccccc32)c2ccccc2C(C)=O)cc1OC (configuration not stated)	-	-	-	-	.	.	.	.

Source: PubChem (several laboratories)
